# Measured values reported in PubChem BioAssay.
# “And” between values parts separate entries of the source, which are not always exact repeats. Identical values can stand only once. The source made the active and inactive calls.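 How the source made its calls, unless noted: active means compound that reduces growth-factor-driven endothelial tube area in a mixed cell culture, no cutoff stated; inactive means the rest.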
# What was measured:
# [1] = stimulators of nuclear beta-catenin in C2C12, primary screen, imaging, WNT3A-conditioned medium, mouse C2C12, NPC library (AID 1117326; in the data active means nuclear beta-catenin stimulation mostly above about 4.2%, no sharp cut-off; inactive means mostly below about 10%); settings: stronger effect = higher value
# [2] = stimulators of insulin release from INS-1E, primary screen, cell-based, 5 mM glucose, NPC library (AID 1117329;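 active means compound raises insulin release from rat beta cells at 5 mM glucose, no numeric limit stated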); settings: rat INS-1E insulin secretion, at 10 µM, stronger effect = higher value
# [3] = growth inhibition of GSK3B-pretreated HCT116 cells – cell-based, CellTiter-Glo, 0.2 to 20 µM (AID 1117336;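 active means compounds lowering colon cancer cell viability after pretreatment blocking the GSK3B kinase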); settings: HCT116 viability after GSK3B inhibitor, at 20 µM, stronger effect = higher value
# [4] = inhibition of endothelial tube formation, primary screen, imaging, VEGF stimulated, CD31 staining, tube area, NPC library (AID 1117340); settings: VEGF-stimulated ADSC/ECFC co-culture, at 10 µM, stronger effect = higher value
# [5] = glucagon-like peptide 1 release enhancers, primary assay, NCI-H716 cell line, NPC library (AID 1117341;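 active means compound raises GLP1 secretion from the human gut endocrine cells, with no numeric limit stated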); settings: NCI-H716 cells, at 10 µM, stronger effect = higher value
# [6] = HCT116 colon cancer cell growth inhibition, primary screen, CellTiter-Glo luminescence, NPC library (AID 1117342;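 active means compounds that lower survival of HCT116 colon cancer cells in the luminescence readout, no numeric limit stated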); settings: at 20 µM (top of the series)
# [7] = CellTiter-Glo luminescent readout of SW480 viability loss, NPC library primary (AID 1117343;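 active means compounds that lower viability of the colon cancer cells in the luminescence readout, with no numeric limit stated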); settings: CellTiter-Glo luminescence; at 20 µM (top of the series) unless noted
# [8] = decreased DLD-1 cellular survival, CellTiter-Glo luminescent readout, NPC compound collection, primary HTS (AID 1117346;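 active means compounds that lower survival of DLD-1 colon cancer cells in the luminescence readout, no cutoff given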); settings: DLD-1 viability, CellTiter-Glo luminescence; at 20 µM (top of the series)
# [9] = differential killing of epithelial or mesenchymal cells, primary screen, imaging, PC-3E GFP, TEM4-18 mCherry, co-culture (AID 1345086;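 active means compounds killing one labelled cell type while sparing the other, by normalised counts and ratio limits, not self-fluorescent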;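 on all read-outs here: cells exposed to compound for 72 h before imaging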;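 on red/green cell ratio (normalised): normalised mesenchymal count divided by normalised epithelial count so high means epithelial killing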); settings: imaging cell counts, at 1 µM; for red/green cell ratio (normalised): actives lie on both sides, counts scaled to control wells, 1 = unselective
# [10] = liver-stage malaria parasite growth inhibition, primary screen, cell-based, HepG2, luciferase luminescence, HepG2 viability (AID 624349; in the data active means parasite load remaining mostly below about 12%, no sharp cut-off; inactive means mostly above about 10%;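 further: 100% = mean of DMSO negative control wells on the same plate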); settings: P. berghei liver stage in HepG2, luciferase luminescence, concentration not given here; parasite load remaining: stronger effect = lower value; viability: measured here: HepG2 viability without parasites
# [11] = sensitizers of A549 cells to miR-34 induction, primary screen, imaging, A549 dox-inducible miR-34, nuclei and caspase counts (AID 1347080;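 active means compounds whose cell count with miR-34 switched on is under 0.7 times the count with it off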); settings: A549 miR-34 inducible, Hoechst nuclei count, 48 h
# [12] = target: NAD(+) hydrolase SARM1 (Homo sapiens) (UniProt Q6SZW1); experiment: SARM1 TIR NADase inhibitors, cell lysate, NAD-Glo luminescence (AID 1508614;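 active means compound whose remaining NAD level is above about 45 nM, limit read from the data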); settings: SAM-TIR HEK293T lysate NADase, at 1 µM, stronger effect = higher value
# NAD(+) hydrolase SARM1 (Homo sapiens), sequence (Q6SZW1 whole entry, looked up): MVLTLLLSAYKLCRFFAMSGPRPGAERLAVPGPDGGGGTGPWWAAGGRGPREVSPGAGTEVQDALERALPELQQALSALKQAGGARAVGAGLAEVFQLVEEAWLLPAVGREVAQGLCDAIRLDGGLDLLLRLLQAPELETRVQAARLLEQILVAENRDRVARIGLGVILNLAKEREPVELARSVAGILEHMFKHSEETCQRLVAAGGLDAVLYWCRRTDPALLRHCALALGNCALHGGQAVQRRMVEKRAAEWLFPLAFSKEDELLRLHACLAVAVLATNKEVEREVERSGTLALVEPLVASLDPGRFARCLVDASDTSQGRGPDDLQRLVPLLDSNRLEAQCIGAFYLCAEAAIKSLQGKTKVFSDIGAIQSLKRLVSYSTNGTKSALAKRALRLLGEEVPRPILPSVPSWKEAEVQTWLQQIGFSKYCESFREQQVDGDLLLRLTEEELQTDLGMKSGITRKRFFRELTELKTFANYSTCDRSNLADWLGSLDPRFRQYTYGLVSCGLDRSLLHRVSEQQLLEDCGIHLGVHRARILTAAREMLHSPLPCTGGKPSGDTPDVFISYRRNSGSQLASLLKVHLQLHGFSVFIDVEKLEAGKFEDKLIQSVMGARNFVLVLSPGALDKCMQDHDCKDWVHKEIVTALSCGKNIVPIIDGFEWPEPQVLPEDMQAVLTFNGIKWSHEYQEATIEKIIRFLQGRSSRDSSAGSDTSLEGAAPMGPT
# [13] = survival rescue of mitochondrial mutant cells in low glucose, primary screen, MELAS cybrids, Rieske KO mouse fibroblasts, CellTiter-Glo (AID 1508586;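 active means mean z-score across replicates of 1.96 or higher in either the MELAS or the Rieske mutant cell line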;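 further: z relative to plate mean and SD of compound and empty wells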)
# [14] = viability rescue of complex I mutant cybrids, primary screen, cell-based, galactose medium, ATP luminescence (AID 1645843;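 active means z-score of at least 1.8 in each of two replicates, scored against plate mean and spread of sample wells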;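 further: positive z means more ATP and so rescue of galactose-driven cybrid death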); settings: complex I mutant cybrid cells, 72 h, stronger effect = higher value
# [15] = measured here: epithelial PC-3E GFP cell survival
# [16] = measured here: mesenchymal TEM4-18 mCherry cell survival
# [17] = stronger effect = lower value, cell number ratio, induced over uninduced
# [18] = measured here: relative caspase fold change +Dox/-Dox
# [19] = measured here: total cells with miR-34 induction, stronger effect = lower value
# [20] = measured here: total cells without miR-34 induction
# [21] = MELAS cybrid survival, CellTiter-Glo 48 h, stronger effect = higher value
# [22] = Rieske KO mouse fibroblast survival, CellTiter-Glo 72 h
smiles,measurement,setting,value
C[C@@]12C(=O)OC(=O)[C@]1(C)C1CCC2O1,nuclear beta-catenin stimulation,[1]; at 10 µM,-1.7% (active)
same,nuclear beta-catenin stimulation,"[1]; stimulation, at 2 µM",49.7%
same,insulin secretion stimulation,[2],2.3% (inactive)
same,viability decrease,[3],83.1% (active)
same,tube area decrease,[4],111% (active)
same,GLP1 secretion stimulation,[5],20.1% (active)
same,inhibition of viability,[6],73% (active)
same,viability decrease (inhibition),[7],112% (active)
same,viability decrease (inhibition),[8],91% (active)
same,red/green cell ratio (normalised),[9],0.98 (inactive)
same,normalised cell number,[9]; [15],1.02
same,normalised cell number,[9]; [16],1.01
CC(C)CCCC(C)N (stereo not given),parasite load remaining,[10],30.8% (inactive)
same,viability,[10],90%
same,nuclear beta-catenin stimulation,[1]; at 10 µM,3.1% (inactive)
same,nuclear beta-catenin stimulation,"[1]; stimulation, at 2 µM",2%
same,insulin secretion stimulation,[2],4.9% (inactive)
same,viability decrease,[3],2% (inactive)
same,tube area decrease,[4],-9.7% (inactive)
same,GLP1 secretion stimulation,[5],0% (inactive)
same,inhibition of viability,[6],-7.6% (inactive)
same,viability decrease (inhibition),[7],-47.3% (active)
same,viability decrease (inhibition),[8],-8.6% (active)
same,red/green cell ratio (normalised),[9],1.15 (inactive)
same,normalised cell number,[9]; [15],0.96
same,normalised cell number,[9]; [16],1.1
same,fold change,[11]; [17],0.884 (inactive)
same,fold change,[11]; [18],1.92
same,cell count,[11]; [19],11300
same,cell count,[11]; [20],12800
same,remaining NAD,[12],10 nM (inactive)
O=C(O)CN(CC(=O)O)Cc1cc2c(-c3ccccc3C(=O)O)c3cc(CN(CC(=O)O)CC(=O)O)c(=O)cc-3oc2cc1O,parasite load remaining,[10],107% (inactive)
same,viability,[10],73.2%
same,nuclear beta-catenin stimulation,[1]; at 10 µM,-1.1% (inactive)
same,nuclear beta-catenin stimulation,"[1]; stimulation, at 2 µM",-0.6%
same,insulin secretion stimulation,[2],-0.4% (inactive)
same,viability decrease,[3],38.8% (inactive)
same,tube area decrease,[4],19.9% (inactive)
same,GLP1 secretion stimulation,[5],0.8% (inactive)
same,inhibition of viability,[6],22.3% (inactive)
same,viability decrease (inhibition),[7],25.8% (inactive)
same,viability decrease (inhibition),[8],14.8% (inactive)
same,red/green cell ratio (normalised),[9],0.97 (inactive)
same,normalised cell number,[9]; [15],1.53
same,normalised cell number,[9]; [16],1.49
C[N+](C)(C)CCCCCCCCCC[N+](C)(C)C,parasite load remaining,[10],84.1% (inactive) and 61.8% (inactive) and 73.4% (inactive)
same,viability,[10],80.8% and 105% and 148%
same,nuclear beta-catenin stimulation,[1]; at 10 µM,-0.1% (inactive)
same,nuclear beta-catenin stimulation,"[1]; stimulation, at 2 µM",-0.9%
same,insulin secretion stimulation,[2],1.7% (inactive)
same,viability decrease,[3],17.6% (inactive)
same,tube area decrease,[4],-2.9% (inactive)
same,GLP1 secretion stimulation,[5],0.7% (inactive)
same,inhibition of viability,[6],2.9% (inactive)
same,viability decrease (inhibition),[7],-8.7% (inactive)
same,viability decrease (inhibition),[8],-0.3% (inactive)
same,red/green cell ratio (normalised),[9],0.87 (inactive)
same,normalised cell number,[9]; [15],1.13
same,normalised cell number,[9]; [16],0.99
same,z-score,[13]; [21],-0.278 (inactive) and -0.415 (inactive) and 0.382 (inactive)
same,z-score,[13]; [22],-0.149 and -1.14 and 0.433
same,remaining NAD,[12],10 nM (inactive)
same,z-score,[14],0.27 (inactive) and 0.14 (inactive)
CN(C)CCCOc1nn(Cc2ccccc2)c2ccccc12,nuclear beta-catenin stimulation,[1]; at 10 µM,2.1% (inactive)
same,nuclear beta-catenin stimulation,"[1]; stimulation, at 2 µM",0.5%
same,insulin secretion stimulation,[2],86.5% (active)
same,viability decrease,[3],21.7% (inactive)
same,tube area decrease,[4],12.8% (inactive)
same,GLP1 secretion stimulation,[5],6% (inactive)
same,inhibition of viability,[6],46% (inactive)
same,viability decrease (inhibition),[7],82.6% (active)
same,viability decrease (inhibition),[8],84.1% (active)
same,red/green cell ratio (normalised),[9],0.88 (inactive)
same,normalised cell number,[9]; [15],1.01
same,normalised cell number,[9]; [16],0.89
same,z-score,[13]; [21],-0.315 (inactive) and 0.45 (inactive) and -0.608 (inactive)
same,z-score,[13]; [22],-0.145 and 0.0321 and -1.45
same,remaining NAD,[12],10 nM (inactive)
same,z-score,[14],-0.89 (inactive)
NC(=O)C1(N2CCCCC2)CCN(CCCC(=O)c2ccc(F)cc2)CC1,nuclear beta-catenin stimulation,[1]; at 10 µM,-0.9% (inactive)
same,nuclear beta-catenin stimulation,"[1]; stimulation, at 2 µM",-2%
same,insulin secretion stimulation,[2],-0.5% (inactive)
same,viability decrease,[3],-17.7% (inactive)
same,tube area decrease,[4],11.1% (inactive)
same,GLP1 secretion stimulation,[5],2.8% (inactive)
same,inhibition of viability,[6],15.3% (inactive)
same,viability decrease (inhibition),[7],12.8% (inactive)
same,viability decrease (inhibition),[8],-5.9% (inactive)
same,red/green cell ratio (normalised),[9],0.88 (inactive)
same,normalised cell number,[9]; [15],1.16
same,normalised cell number,[9]; [16],1.02
same,fold change,[11]; [17],0.938 (inactive)
same,fold change,[11]; [18],0.733
same,cell count,[11]; [19],8980
same,cell count,[11]; [20],9580
same,remaining NAD,[12],10 nM (inactive)
CC(C)(C)CC(C)(C)c1cc(Cc2cc(C(C)(C)CC(C)(C)C)cc(-n3nc4ccccc4n3)c2O)c(O)c(-n2nc3ccccc3n2)c1,nuclear beta-catenin stimulation,[1]; at 10 µM,3.9% (inactive)
same,nuclear beta-catenin stimulation,"[1]; stimulation, at 2 µM",2.5%
same,insulin secretion stimulation,[2],1.7% (inactive)
same,viability decrease,[3],9.1% (inactive)
same,tube area decrease,[4],-10.3% (inactive)
same,GLP1 secretion stimulation,[5],3.4% (inactive)
same,inhibition of viability,[6],1.9% (inactive)
same,viability decrease (inhibition),[7],-54% (inactive)
same,viability decrease (inhibition),[8],7.4% (inactive)
same,red/green cell ratio (normalised),[9],0.81 (inactive)
same,normalised cell number,[9]; [15],1.28
same,normalised cell number,[9]; [16],1.04
same,fold change,[11]; [17],0.928 (inactive)
same,fold change,[11]; [18],0.844
same,cell count,[11]; [19],9130
same,cell count,[11]; [20],9830
same,remaining NAD,[12],10 nM (inactive)
O=C1c2ccccc2C(=O)C1c1ccc(Br)cc1,parasite load remaining,[10],54.8% (inactive)
same,viability,[10],105%
same,nuclear beta-catenin stimulation,[1]; at 10 µM,2.7% (inactive)
same,nuclear beta-catenin stimulation,"[1]; stimulation, at 2 µM",1.3%
same,insulin secretion stimulation,[2],4.3% (inactive)
same,viability decrease,[3],52.2% (active)
same,tube area decrease,[4],31.1% (inactive)
same,GLP1 secretion stimulation,[5],-0.4% (inactive)
same,inhibition of viability,[6],61.7% (active)
same,viability decrease (inhibition),[7],67.2% (active)
same,viability decrease (inhibition),[8],26.1% (inactive)
same,red/green cell ratio (normalised),[9],0.9 (inactive)
same,normalised cell number,[9]; [15],0.94
same,normalised cell number,[9]; [16],0.85
same,fold change,[11]; [17],0.831 (inactive)
same,fold change,[11]; [18],3.92
same,cell count,[11]; [19],10800
same,cell count,[11]; [20],13100
same,remaining NAD,[12],10 nM (inactive)
COc1cc(C(=O)NCCCCCC(=O)O)cc(OC)c1OC,parasite load remaining,[10],48.5% (inactive)
same,viability,[10],104%
same,nuclear beta-catenin stimulation,[1]; at 10 µM,-0.1% (inactive)
same,nuclear beta-catenin stimulation,"[1]; stimulation, at 2 µM",-2.6%
same,insulin secretion stimulation,[2],0.5% (inactive)
same,viability decrease,[3],5.7% (inactive)
same,tube area decrease,[4],12.7% (inactive)
same,GLP1 secretion stimulation,[5],-0.6% (inactive)
same,inhibition of viability,[6],6.2% (inactive)
same,viability decrease (inhibition),[7],-6.6% (inactive)
same,viability decrease (inhibition),[8],-0.7% (inactive)
same,red/green cell ratio (normalised),[9],0.91 (inactive)
same,normalised cell number,[9]; [15],0.95
same,normalised cell number,[9]; [16],0.86
same,fold change,[11]; [17],0.815 (inactive)
same,fold change,[11]; [18],7.04
same,cell count,[11]; [19],11100
same,cell count,[11]; [20],13600
same,remaining NAD,[12],10 nM (inactive)
Cc1c(F)c(N2CCNC(C)C2)cc2c1c(=O)c(C(=O)O)cn2C1CC1 (stereo not given),nuclear beta-catenin stimulation,[1]; at 10 µM,0.7% (inactive)
same,nuclear beta-catenin stimulation,"[1]; stimulation, at 2 µM",-0.2%
same,insulin secretion stimulation,[2],1.15% (inactive)
same,viability decrease,[3],57.3% (active)
same,tube area decrease,[4],-1% (inactive)
same,GLP1 secretion stimulation,[5],-0.4% (inactive)
same,inhibition of viability,[6],39.5% (inactive)
same,viability decrease (inhibition),[7],0% (inactive)
same,viability decrease (inhibition),[8],-10.1% (inactive)
same,red/green cell ratio (normalised),[9],1 (inactive)
same,normalised cell number,[9]; [15],1.13
same,normalised cell number,[9]; [16],1.12
same,z-score,[13]; [21],0.28 (inactive)
same,z-score,[13]; [22],-0.0779
